# Several values for one entry are separate records, joined by “and”; a condition that tells them apart may be missing. Equal entries are not always repeated. Activity calls are given as the source filed them. Cut-off read from the data, not from the text of the source, unless noted: active = parasite load remaining mostly below about 12% (no sharp cut-off); inactive = mostly above about 10%.
# How the values were obtained:
# [1] = suppressors of polyQ aggregation in yeast, 75Q-TubU reporter (AID 1593); settings: Yeast 75Q polyglutamine aggregation reporter
# [2] = inhibitors of mitochondrial cytochrome c release, biochemical, purified mitochondria (AID 1603); settings: stronger effect = lower value;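 note: mouse liver mitochondria challenged with calcium chloride; signal normalized to the plate average as 100%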
# [3] = inhibitors of polyQ protein aggregation (AID 1604); settings: polyglutamine-induced protein aggregation inhibition assay; stronger effect = higher value; tested at 2.5 µM
# [4] = liver-stage malaria parasite growth inhibition, primary screen, cell-based, HepG2, luciferase luminescence, HepG2 viability (AID 624349);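 note: 100% = mean of DMSO negative control wells on the same plate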; settings: P. berghei liver stage in HepG2, luciferase luminescence, concentration not given here; parasite load remaining: stronger effect = lower value; viability: measured here: HepG2 viability without parasites
# [5] = stimulators of nuclear beta-catenin in C2C12, primary screen, imaging, WNT3A-conditioned medium, mouse C2C12, NPC library (AID 1117326; in the data active = nuclear beta-catenin stimulation mostly above about 4.2%, no sharp cut-off; inactive = mostly below about 10%); settings: stronger effect = higher value
# [6] = stimulators of insulin release from INS-1E, primary screen, cell-based, 5 mM glucose, NPC library (AID 1117329;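 active = compound raises insulin release from rat beta cells at 5 mM glucose, no numeric limit stated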); settings: rat INS-1E insulin secretion, at 10 µM, stronger effect = higher value
# [7] = growth inhibition of GSK3B-pretreated HCT116 cells – cell-based, CellTiter-Glo, 0.2 to 20 µM (AID 1117336;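 active = compounds lowering colon cancer cell viability after pretreatment blocking the GSK3B kinase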); settings: HCT116 viability after GSK3B inhibitor, at 20 µM, stronger effect = higher value
# [8] = inhibition of endothelial tube formation, primary screen, imaging, VEGF stimulated, CD31 staining, tube area, NPC library (AID 1117340;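 active = compound that reduces growth-factor-driven endothelial tube area in a mixed cell culture, no cutoff stated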); settings: VEGF-stimulated ADSC/ECFC co-culture, at 10 µM, stronger effect = higher value
# [9] = glucagon-like peptide 1 release enhancers, primary assay, NCI-H716 cell line, NPC library (AID 1117341;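 active = compound raises GLP1 secretion from the human gut endocrine cells, with no numeric limit stated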); settings: NCI-H716 cells, at 10 µM, stronger effect = higher value
# [10] = HCT116 colon cancer cell growth inhibition, primary screen, CellTiter-Glo luminescence, NPC library (AID 1117342;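 active = compounds that lower survival of HCT116 colon cancer cells in the luminescence readout, no numeric limit stated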); settings: at 20 µM (top of the series)
# [11] = CellTiter-Glo luminescent readout of SW480 viability loss, NPC library primary (AID 1117343;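 active = compounds that lower viability of the colon cancer cells in the luminescence readout, with no numeric limit stated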); settings: CellTiter-Glo luminescence; at 20 µM (top of the series)
# [12] = decreased DLD-1 cellular survival, CellTiter-Glo luminescent readout, NPC compound collection, primary HTS (AID 1117346;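 active = compounds that lower survival of DLD-1 colon cancer cells in the luminescence readout, no cutoff given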); settings: DLD-1 viability, CellTiter-Glo luminescence; at 20 µM (top of the series)
# [13] = target: 6-phosphogluconate dehydrogenase, decarboxylating (Homo sapiens) (UniProt P52209); test: 6PGD enzyme inhibitors, primary screen, biochemical, human, recombinant enzyme, NADPH absorbance (AID 1159550;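 active = at least 20% inhibition of 6-phosphogluconate dehydrogenase activity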); settings: recombinant 6PGD, NADPH absorbance 341 nm; at 10 µM; stronger effect = higher value
# Sequence of 6-phosphogluconate dehydrogenase, decarboxylating (Homo sapiens) (P52209 whole entry, looked up): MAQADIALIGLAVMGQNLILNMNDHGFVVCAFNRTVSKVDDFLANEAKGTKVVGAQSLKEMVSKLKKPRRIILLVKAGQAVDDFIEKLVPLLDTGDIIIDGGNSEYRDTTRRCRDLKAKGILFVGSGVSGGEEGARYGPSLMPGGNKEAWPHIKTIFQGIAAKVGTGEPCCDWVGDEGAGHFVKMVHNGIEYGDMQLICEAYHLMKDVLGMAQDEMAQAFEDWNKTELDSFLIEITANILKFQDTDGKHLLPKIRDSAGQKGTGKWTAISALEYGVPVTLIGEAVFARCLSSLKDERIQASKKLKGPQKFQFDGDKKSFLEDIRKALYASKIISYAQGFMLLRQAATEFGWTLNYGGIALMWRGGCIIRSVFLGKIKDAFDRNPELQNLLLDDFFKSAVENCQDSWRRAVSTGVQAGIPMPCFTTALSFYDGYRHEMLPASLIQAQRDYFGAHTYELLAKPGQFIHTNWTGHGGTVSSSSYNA
# [14] = differential killing of epithelial or mesenchymal cells, primary screen, imaging, PC-3E GFP, TEM4-18 mCherry, co-culture (AID 1345086;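 active = compounds killing one labelled cell type while sparing the other, by normalised counts and ratio limits, not self-fluorescent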;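 for all read-outs here: cells exposed to compound for 72 h before imaging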;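 for red/green cell ratio (normalised): normalised mesenchymal count divided by normalised epithelial count so high means epithelial killing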); settings: imaging cell counts, at 1 µM; for red/green cell ratio (normalised): actives lie on both sides
# [15] = tested on: Aerobactin synthetase IucA (Klebsiella pneumoniae hvKP1); test: Biochemical IucA enzyme inhibition primary screen of the Spectrum library (AID 1346200; call rule not given here;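 note: 100% = wells without compound and 0% = wells lacking enzyme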); settings: malachite green pyrophosphate, A620, at 8 µM, stronger effect = lower value
# [16] = sensitizers of A549 cells to miR-34 induction, primary screen, imaging, A549 dox-inducible miR-34, nuclei and caspase counts (AID 1347080;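 active = compounds whose cell count with miR-34 switched on is under 0.7 times the count with it off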); settings: A549 miR-34 inducible, Hoechst nuclei count, 48 h
# [17] = survival rescue of mitochondrial mutant cells in low glucose, primary screen, MELAS cybrids, Rieske KO mouse fibroblasts, CellTiter-Glo (AID 1508586;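 active = mean z-score across replicates of 1.96 or higher in either the MELAS or the Rieske mutant cell line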;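 note: z relative to plate mean and SD of compound and empty wells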)
# [18] = target: NAD(+) hydrolase SARM1 (Homo sapiens) (UniProt Q6SZW1); test: SARM1 TIR NADase inhibitors, cell lysate, NAD-Glo luminescence (AID 1508614;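 active = compound whose remaining NAD level is above about 45 nM, limit read from the data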;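 note: higher remaining NAD means stronger inhibition of SARM1 NADase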); settings: SAM-TIR HEK293T lysate NADase, at 1 µM, stronger effect = higher value
# Sequence of NAD(+) hydrolase SARM1 (Homo sapiens) (Q6SZW1 whole entry, looked up, the tested form may be a part): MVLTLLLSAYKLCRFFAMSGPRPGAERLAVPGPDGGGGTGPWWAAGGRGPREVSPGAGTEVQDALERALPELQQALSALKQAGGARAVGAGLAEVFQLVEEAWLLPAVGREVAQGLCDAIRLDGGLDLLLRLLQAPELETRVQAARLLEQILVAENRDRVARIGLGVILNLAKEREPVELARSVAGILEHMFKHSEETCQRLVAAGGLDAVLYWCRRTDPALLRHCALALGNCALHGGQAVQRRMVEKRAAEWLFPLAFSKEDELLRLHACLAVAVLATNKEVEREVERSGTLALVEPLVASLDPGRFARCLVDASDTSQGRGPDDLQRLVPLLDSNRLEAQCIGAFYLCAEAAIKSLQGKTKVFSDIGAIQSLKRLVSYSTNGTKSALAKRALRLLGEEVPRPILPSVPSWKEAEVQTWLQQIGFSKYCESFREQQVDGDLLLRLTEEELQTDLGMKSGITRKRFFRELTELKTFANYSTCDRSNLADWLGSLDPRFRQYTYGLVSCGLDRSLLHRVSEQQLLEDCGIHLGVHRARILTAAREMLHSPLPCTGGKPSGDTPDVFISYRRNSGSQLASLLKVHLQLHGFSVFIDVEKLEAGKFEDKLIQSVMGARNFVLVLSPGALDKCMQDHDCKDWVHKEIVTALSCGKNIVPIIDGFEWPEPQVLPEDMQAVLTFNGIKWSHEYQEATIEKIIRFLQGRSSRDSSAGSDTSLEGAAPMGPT
# [19] = target: Mitogen-activated protein kinase 7 (Homo sapiens) (UniProt Q13164); test: ERK5 transactivation activators in reporter cells, primary screen, cell-based, HTS (AID 1508626;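 active = luciferase signal above three times the same-plate solvent-only control wells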;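 note: luciferase driven by Gal4-ERK5 fusion binding five Gal4 sites before minimal TATA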); settings: HeLa Gal4-ERK5 transactivation, 18 h, at 5 µM, stronger effect = higher value
# Sequence of Mitogen-activated protein kinase 7 (Homo sapiens) (Q13164 whole entry, looked up, the tested form may be a part): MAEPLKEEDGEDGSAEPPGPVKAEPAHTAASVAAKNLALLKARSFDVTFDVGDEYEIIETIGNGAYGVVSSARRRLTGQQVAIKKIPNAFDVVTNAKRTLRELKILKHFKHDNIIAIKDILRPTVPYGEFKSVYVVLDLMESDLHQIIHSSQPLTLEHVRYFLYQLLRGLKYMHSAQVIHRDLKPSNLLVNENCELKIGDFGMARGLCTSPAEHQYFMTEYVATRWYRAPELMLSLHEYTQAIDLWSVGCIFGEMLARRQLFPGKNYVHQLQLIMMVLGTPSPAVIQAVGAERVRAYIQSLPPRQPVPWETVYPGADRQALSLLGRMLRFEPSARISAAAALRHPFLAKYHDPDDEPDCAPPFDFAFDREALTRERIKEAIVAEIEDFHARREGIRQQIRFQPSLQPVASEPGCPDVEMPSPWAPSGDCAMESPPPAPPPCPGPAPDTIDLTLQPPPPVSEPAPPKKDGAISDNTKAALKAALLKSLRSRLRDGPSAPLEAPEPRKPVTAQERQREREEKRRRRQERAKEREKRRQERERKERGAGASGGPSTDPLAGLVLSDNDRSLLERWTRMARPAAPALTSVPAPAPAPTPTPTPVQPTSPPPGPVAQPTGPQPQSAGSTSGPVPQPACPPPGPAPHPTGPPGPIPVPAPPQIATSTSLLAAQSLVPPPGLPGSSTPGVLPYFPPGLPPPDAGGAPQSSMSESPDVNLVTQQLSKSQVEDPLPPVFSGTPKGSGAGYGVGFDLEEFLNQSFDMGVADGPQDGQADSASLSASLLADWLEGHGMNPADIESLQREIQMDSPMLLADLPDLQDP
# [20] = viability rescue of complex I mutant cybrids, primary screen, cell-based, galactose medium, ATP luminescence (AID 1645843;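 active = z-score of at least 1.8 in each of two replicates, scored against plate mean and spread of sample wells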;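 note: positive z means more ATP and so rescue of galactose-driven cybrid death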); settings: complex I mutant cybrid cells, 72 h, stronger effect = higher value
# [21] = measured here: epithelial PC-3E GFP cell survival
# [22] = measured here: mesenchymal TEM4-18 mCherry cell survival
# [23] = measured here: relative caspase fold change +Dox/-Dox
# [24] = measured here: total cells with miR-34 induction, stronger effect = lower value
# [25] = measured here: total cells without miR-34 induction
# [26] = MELAS cybrid survival, CellTiter-Glo 48 h, stronger effect = higher value
# [27] = Rieske KO mouse fibroblast survival, CellTiter-Glo 72 h
structure (smiles),measurement,setting,value
Cc1cc(O)ccc1Cl,score,[1],0.98
same,cytochrome c release ratio,[2],1.22
same,inhibition of aggregation,[3],88%
same,parasite load remaining,[4],125% (inactive) and 54.1% (inactive)
same,viability,[4],73.3% and 86.2%
same,nuclear beta-catenin stimulation,[5]; at 10 µM,0.9% (inactive)
same,nuclear beta-catenin stimulation,"[5]; stimulation, at 2 µM",1.9%
same,insulin secretion stimulation,[6],0.3% (inactive)
same,viability decrease,[7],-17% (inactive)
same,tube area decrease,[8],1.5% (inactive)
same,GLP1 secretion stimulation,[9],0.3% (inactive)
same,inhibition of viability,[10],3.83% (inactive)
same,viability decrease (inhibition),[11],26.8% (inactive)
same,viability decrease (inhibition),[12],-3.4% (inactive)
same,inhibition,[13],3.62% (inactive)
same,red/green cell ratio (normalised),[14],1.21 (inactive)
same,normalised cell number,[14]; [21],1.13
same,normalised cell number,[14]; [22],1.36
same,activity remaining,[15],115% (inactive)
same,fold change,[16]; stronger effect = lower value,0.943 (inactive) and 0.921 (inactive)
same,fold change,[16]; [23],0.551 and 0.785
same,cell count,[16]; [24],8310 and 10900
same,cell count,[16]; [25],8820 and 11800
same,z-score,[17]; [26],-0.196 (inactive)
same,z-score,[17]; [27],-0.163
same,remaining NAD,[18],10 nM (inactive)
same,luciferase signal,[19],32 AU (inactive)
O=C1c2ccccc2C(=O)c2ccccc21,parasite load remaining,[4],115% (inactive)
same,viability,[4],67.1%
same,nuclear beta-catenin stimulation,[5]; at 10 µM,1.3% (inactive)
same,nuclear beta-catenin stimulation,"[5]; stimulation, at 2 µM",0.4%
same,insulin secretion stimulation,[6],-1.4% (inactive)
same,viability decrease,[7],2.3% (inactive)
same,tube area decrease,[8],6.7% (inactive)
same,GLP1 secretion stimulation,[9],1.9% (inactive)
same,inhibition of viability,[10],-45% (inactive)
same,viability decrease (inhibition),[11],31.6% (inactive)
same,viability decrease (inhibition),[12],4.05% (inactive)
same,inhibition,[13],-2.54% (inactive)
same,red/green cell ratio (normalised),[14],0.79 (inactive)
same,normalised cell number,[14]; [21],1.17
same,normalised cell number,[14]; [22],0.92
same,activity remaining,[15],119% (inactive)
same,luciferase signal,[19],100 AU (inactive)
O=c1oc2ccccc2c(O)c1Cc1c(O)c2ccccc2oc1=O,score,[1],0.69
same,cytochrome c release ratio,[2],0.7
same,inhibition of aggregation,[3],42.1%
same,parasite load remaining,[4],87.2% (inactive) and 95.3% (inactive) and 51.7% (inactive)
same,viability,[4],97.7% and 68.2% and 89.1%
same,nuclear beta-catenin stimulation,[5]; at 10 µM,-0.1% (inactive)
same,nuclear beta-catenin stimulation,"[5]; stimulation, at 2 µM",-2.5%
same,insulin secretion stimulation,[6],-1% (inactive)
same,viability decrease,[7],97.6% (active)
same,tube area decrease,[8],26% (inactive)
same,GLP1 secretion stimulation,[9],-3.4% (inactive)
same,inhibition of viability,[10],90.5% (active)
same,viability decrease (inhibition),[11],107% (active)
same,viability decrease (inhibition),[12],92.1% (active)
same,inhibition,[13],-29.3% (inactive)
same,red/green cell ratio (normalised),[14],0.99 (inactive)
same,normalised cell number,[14]; [21],1.34
same,normalised cell number,[14]; [22],1.32
same,activity remaining,[15],120% (inactive)
same,fold change,[16]; stronger effect = lower value,0.822 (inactive) and 0.882 (inactive) and 0.865 (inactive)
same,fold change,[16]; [23],1.17 and 1.33 and 1.22
same,cell count,[16]; [24],8510 and 8000 and 10400
same,cell count,[16]; [25],10300 and 9060 and 12000
same,z-score,[17]; [26],-0.183 (inactive) and 0.389 (inactive)
same,z-score,[17]; [27],-0.295 and 0.839
same,remaining NAD,[18],10 nM (inactive)
same,luciferase signal,[19],28 AU (inactive)
Cc1ccc(N=CN(C)C=Nc2ccc(C)cc2C)c(C)c1,parasite load remaining,[4],103% (inactive) and 56.6% (inactive)
same,viability,[4],84.4% and 95.1%
same,nuclear beta-catenin stimulation,[5]; at 10 µM,0.6% (inactive)
same,nuclear beta-catenin stimulation,"[5]; stimulation, at 2 µM",2.7%
same,insulin secretion stimulation,[6],1.3% (inactive)
same,viability decrease,[7],15.1% (inactive)
same,tube area decrease,[8],-4.8% (inactive)
same,GLP1 secretion stimulation,[9],-3.1% (inactive)
same,inhibition of viability,[10],2.47% (inactive)
same,viability decrease (inhibition),[11],-61.8% (inactive)
same,viability decrease (inhibition),[12],-5.9% (inactive)
same,inhibition,[13],17.7% (inactive)
same,red/green cell ratio (normalised),[14],1.11 (inactive)
same,normalised cell number,[14]; [21],1.13
same,normalised cell number,[14]; [22],1.26
same,activity remaining,[15],119% (inactive)
same,fold change,[16]; stronger effect = lower value,0.87 (inactive)
same,fold change,[16]; [23],1.15
same,cell count,[16]; [24],11000
same,cell count,[16]; [25],12600
same,remaining NAD,[18],10 nM (inactive)
same,luciferase signal,[19],32 AU (inactive)
N[C@@H]1C[C@H]1c1ccccc1,parasite load remaining,[4],105% (inactive)
same,viability,[4],90.9%
same,nuclear beta-catenin stimulation,[5]; at 10 µM,1.6% (inactive)
same,nuclear beta-catenin stimulation,"[5]; stimulation, at 2 µM",2.1%
same,insulin secretion stimulation,[6],0.5% (active)
same,viability decrease,[7],-2.2% (inactive)
same,tube area decrease,[8],-22.1% (inactive)
same,GLP1 secretion stimulation,[9],3.6% (inactive)
same,inhibition of viability,[10],19.4% (inactive)
same,viability decrease (inhibition),[11],10% (inactive)
same,viability decrease (inhibition),[12],-5.6% (inactive)
same,inhibition,[13],-7.3% (inactive) and 0.348% (inactive)
same,fold change,"[16]; stronger effect = lower value, cell number ratio, induced over uninduced",0.966 (inactive)
same,fold change,[16]; [23],1.35
same,cell count,[16]; [24],9350
same,cell count,[16]; [25],9680
same,luciferase signal,[19],36 AU (inactive)
same,z-score,[20],0.32 (inactive)
CC(C)[N+](C)(CCC(C(N)=O)(c1ccccc1)c1ccccc1)C(C)C,score,[1],1.43
same,cytochrome c release ratio,[2],1.07
same,inhibition of aggregation,[3],35.2%
same,parasite load remaining,[4],94.4% (inactive) and 83.4% (inactive) and 60% (inactive)
same,viability,[4],100% and 76.1% and 93.6%
same,nuclear beta-catenin stimulation,[5]; at 10 µM,0.4% (inactive)
same,nuclear beta-catenin stimulation,"[5]; stimulation, at 2 µM",-0.3%
same,insulin secretion stimulation,[6],-0.4% (inactive)
same,viability decrease,[7],-32.8% (inactive)
same,tube area decrease,[8],-3.8% (inactive)
same,GLP1 secretion stimulation,[9],-1.4% (inactive)
same,inhibition of viability,[10],-3.83% (inactive)
same,viability decrease (inhibition),[11],22% (inactive)
same,viability decrease (inhibition),[12],-1.8% (inactive)
same,inhibition,[13],-13.2% (inactive)
same,red/green cell ratio (normalised),[14],0.98 (inactive)
same,normalised cell number,[14]; [21],1.19
same,normalised cell number,[14]; [22],1.17
same,activity remaining,[15],119% (inactive)
same,fold change,[16]; stronger effect = lower value,0.953 (inactive) and 0.875 (inactive)
same,fold change,[16]; [23],1.13 and 0.654
same,cell count,[16]; [24],8490 and 10700
same,cell count,[16]; [25],8910 and 12200
same,z-score,[17]; [26],-0.488 (inactive)
same,z-score,[17]; [27],-0.766
same,remaining NAD,[18],10 nM (inactive)
same,luciferase signal,[19],76 AU (inactive)
C[C@@H]1O[C@@H](O[C@H]2C[C@@H](O)[C@]3(CO)[C@H]4[C@H](O)C[C@]5(C)[C@@H](C6=CC(=O)OC6)CC[C@]5(O)[C@@H]4CC[C@]3(O)C2)[C@H](O)[C@H](O)[C@H]1O,parasite load remaining,[4],-1.77% (inactive) and 5.6% (inactive) and -0.23% (inactive)
same,viability,[4],38.8% and 25.7% and 34%
same,nuclear beta-catenin stimulation,[5]; at 10 µM,0% (inactive)
same,nuclear beta-catenin stimulation,"[5]; stimulation, at 2 µM",-1.2%
same,insulin secretion stimulation,[6],5.8% (inactive)
same,viability decrease,[7],84.8% (active)
same,tube area decrease,[8],112% (active)
same,GLP1 secretion stimulation,[9],9.2% (inactive)
same,inhibition of viability,[10],56.6% (active)
same,viability decrease (inhibition),[11],61% (active)
same,viability decrease (inhibition),[12],77.4% (active)
same,inhibition,[13],-10.9% (inactive)
same,fold change,[16]; stronger effect = lower value,0.999 (inactive) and 0.916 (inactive) and 0.73 (inactive)
same,fold change,[16]; [23],0.275 and 1.45 and 1.97
same,cell count,[16]; [24],345 and 529 and 320
same,cell count,[16]; [25],346 and 578 and 438
same,z-score,[17]; [26],2.21 (active)
same,z-score,[17]; [27],-0.329
same,remaining NAD,[18],10 nM (inactive)
same,luciferase signal,[19],16 AU (inactive)
same,z-score,[20],-1.23 (inactive) and -2.25 (inactive)

# — PubChem BioAssay
